The record followed here is PubChem BioAssay (NCATS).

Each structure is given as a SMILES string. Records with an inconclusive call do not appear. Active and inactive are the calls of the source. Unless noted, the call rests on the fitted dose curve; in most records, active means well fitted curve in the direction sought with a large enough effect; inconclusive means small, poorly fitted or top-dose-only effect, or another doubt; inactive means no such curve, though single readings can be large; an effect the other way counts as inactive or inconclusive.

Assay [1] addresses Alpha-galactosidase A (Homo sapiens) (UniProt P06280). Put plainly: Counterscreen for Glucocerebrosidase Inhibitors: qHTS Assay for Human alpha-Galactosidase at pH 4.5 (AID 992). Further: 0% is about no effect. In short, it runs like this: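 Read-out is 4-methylumbelliferone fluorescence (365 nm excitation, 440 nm emission) after a pH 10 NaOH/glycine stop. Reactions held 2 nM enzyme and 80 uM substrate at pH 4.5 for 20 min at room temperature.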

Assay [2] deals with alpha-glucosidase (Oryza sativa, rice) (UniProt Q653V4). Put plainly: Counterscreen for Glucocerebrosidase Inhibitors: qHTS Assay for Rice alpha-Glucosidase at pH 5.0 (AID 997).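 Further: 0% = full activity with enzyme and -100% = basal without enzyme.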 An outline of the steps: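 Rice alpha-glucosidase (4 nM final) with 400 uM 4-methylumbelliferyl-alpha-D-glucopyranoside in citrate buffer pH 5.0, 20 min at room temperature, stopped at pH 10; fluorescence 365/440 nm, compounds 0.7 nM–77 uM, AC50 from Hill fits.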

Assay [3] can be described thus: qHTS Assay for Lipid Storage Modulators (AID 1519; calls by dose curve; on activity change, negative = inhibition: on the % scale 0 is the no-effect control and ±100 the full control effect). Conditions: Drosophila S3 cells, BODIPY lipid droplet/cell ratio, laser cytometry, cells loaded with oleic acid; for activity change, negative = inhibition: at 57.5 µM (top of the series). An outline of the steps:
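Cells seeded at 5,000 per well were treated with compounds over a concentration series and loaded with oleic acid (400 uM, as added). Lipid droplet fluorescence (488 nm excitation, 500-530 nm channel) was read by laser-scanning cytometry and normalized to 20 uM Triacsin C.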

The target in assay [4] is DNA repair nuclease/redox regulator APEX1 (Homo sapiens) (UniProt P27695). Briefly: qHTS Validation Assay for Inhibitors of the Human Apurinic/apyrimidinic Endonuclease 1 (APE1) (AID 1705;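 further: TAMRA fluorescence gain over two minutes as APE1 cuts a quenched THF abasic duplex; on the % scale 0 is the no-effect control and ±100 the full control effect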). An outline of the steps: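 Human APE1 was preincubated with compound for 15 min at room temperature, then 50 nM (final) THF-abasic double-stranded DNA substrate bearing 5'-TAMRA and 3'-BHQ-2 was added. Incision-driven fluorescence rise (ex 525/em 598 nm) was read kinetically.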
DNA repair nuclease/redox regulator APEX1 (Homo sapiens), sequence (P27695 whole entry, looked up): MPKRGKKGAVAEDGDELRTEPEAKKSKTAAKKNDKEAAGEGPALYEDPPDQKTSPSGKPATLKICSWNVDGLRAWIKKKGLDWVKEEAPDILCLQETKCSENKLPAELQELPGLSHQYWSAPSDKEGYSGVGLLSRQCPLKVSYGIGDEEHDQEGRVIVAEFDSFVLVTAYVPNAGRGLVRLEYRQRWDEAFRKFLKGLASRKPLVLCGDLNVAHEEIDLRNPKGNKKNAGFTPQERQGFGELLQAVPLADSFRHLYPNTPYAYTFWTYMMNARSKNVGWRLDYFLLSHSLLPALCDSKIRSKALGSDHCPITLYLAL
(In general: In qHTS, concentration-response curves come from the screen itself.)

Assay [5] can be described thus: Counterscreen for APE1 Inhibitors: Fluorescent Dye Displacement Validation Assay (AID 1707).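 Further: plate controls were ThO with dsDNA and no compound for no effect and ThO without dsDNA for full effect.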 An outline of the steps: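 ThO 250 nM + dsDNA 50 nM (THF abasic site, 5'-TAMRA), Tris-HCl pH7.5/50mM NaCl/2 mM MgCl2/0.01% Tween-20; compounds pin-transferred; ex 480/em 540 nm endpoint. Neutral = no compound; no-DNA ThO wells = negative control.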
A general note: A counterscreen serves to expose hits that act by an unwanted route or on another target.

In assay [6] the target is Endonuclease 4 (Escherichia coli (strain K12)) (UniProt P0A6C1). Put plainly: Counterscreen for APE1 Inhibitors: qHTS Validation Assay for Inhibitors of Endonuclease IV (AID 1708). Further: on the % scale 0 is the no-effect control and ±100 the full control effect. In short, it runs like this: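 Concentration-response counterscreen run identically to the APE1 assay: 15 min room-temperature preincubation of 2 nM enzyme with compound, reaction started with 50 nM quenched abasic DNA, progress taken from kinetic fluorescence.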

Assay [7] can be described thus: qHTS for differential inhibitors of proliferation of Plasmodium falciparum line 7G8 (AID 1815).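 Further: parasite growth measured after three days of incubation.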 Further: potency means the concentration at half of the fitted maximal effect.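 On activity change, negative = inhibition: plate controls were vehicle wells for no effect and reference inhibitor wells for full effect.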
The nature of assay [8]: qHTS for differential inhibitors of proliferation of Plasmodium falciparum line GB4 (AID 1816).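 Further: parasite growth measured after 72 h incubation.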 Further: potency means the concentration at half of the fitted maximal effect.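 On activity change, negative = inhibition: 0% = vehicle DMSO and -100% = reference inhibitor.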 Conditions: Potency: Plasmodium falciparum GB4 proliferation inhibition.
A short description of assay [9]: qHTS for differential inhibitors of proliferation of Plasmodium falciparum line 3D7 (AID 1876).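 Further: parasite growth measured after three days of culture; 0% = vehicle wells and -100% = reference inhibitor wells.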
Assay [10] is described as follows: qHTS for differential inhibitors of proliferation of Plasmodium falciparum line D10 (AID 1877).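 Further: parasites grown with compound for 72 h before DNA staining; plate controls were vehicle wells for no effect and reference inhibitor wells for full effect.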
[11] abbreviates: measured here: cell count channel max response.
Where [12] appears, read: measured here: lipid channel max response.

Alpha-galactosidase A (Homo sapiens), sequence (P06280 whole entry, looked up): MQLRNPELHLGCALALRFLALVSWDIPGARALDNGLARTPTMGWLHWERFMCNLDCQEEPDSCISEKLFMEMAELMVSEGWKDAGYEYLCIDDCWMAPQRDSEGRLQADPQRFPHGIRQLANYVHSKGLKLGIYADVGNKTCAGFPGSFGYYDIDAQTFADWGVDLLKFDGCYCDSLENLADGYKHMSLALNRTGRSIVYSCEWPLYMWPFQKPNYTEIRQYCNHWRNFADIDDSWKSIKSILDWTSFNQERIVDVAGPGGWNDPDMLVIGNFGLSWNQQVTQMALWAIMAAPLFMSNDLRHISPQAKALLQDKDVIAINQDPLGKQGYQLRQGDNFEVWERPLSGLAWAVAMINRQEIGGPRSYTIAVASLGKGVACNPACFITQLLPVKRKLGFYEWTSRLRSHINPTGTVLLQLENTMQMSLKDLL

Turning to `CC(=O)NCCc1c[nH]c2ccc(O)cc12`, the outcome in assay [1] and in assay [2] was inactive. Besides, the activity change, negative = inhibition in [3] is 10.9% (inactive). Further, the max response in assay [3] (setting [11]) came out at 15.4%; in [3] (setting [12]), 28.6%. For the same compound, the Potency entry in [4], in assay [5], in assay [6], in assay [7], in assay [8] and in [9] was “inactive” in each case. Moreover, the Potency entry in assay [10] is “inactive”.

As for `Cc1cccc(C(=O)NCN2CCN(c3ccccc3C#N)CC2)c1`, the compound was called inactive in assay [1] and in assay [2]. Moreover, the activity change, negative = inhibition in assay [3] was 0.112% (inactive). The max response in assay [3] (setting [11]) is -23.9%; in [3] (setting [12]) it was -22.6%. For the same compound, the Potency result in assay [4], in assay [5], in assay [6], in [7], in assay [9] and in assay [10] was “inactive” each time.

Take `O=[N+]([O-])c1cccc2cn[nH]c12`: the result in assay [1] and in assay [2] was inactive. In assay [3], the activity change, negative = inhibition is 13.6% (inactive). In addition, the max response is 18.6% in [3] (setting [11]) and 36.8% in assay [3] (setting [12]). In addition, the Potency result in [4], in [5], in [7], in assay [8], in assay [9] and in assay [10] was “inactive” throughout.

In the case of `CNCCNS(=O)(=O)c1cccc2cnccc12`, the call in [1] and in [2] was inactive. Also, the activity change, negative = inhibition in [3] is 0.292% (inactive). In addition, the max response in [3] (setting [11]) stood at 5.66%; in assay [3] (setting [12]), 5.52%. In addition, the Potency result in [4], in assay [5], in assay [6], in assay [7], in assay [8] and in [9] was “inactive” in each case. Further, the Potency entry in [10] is “inactive”.

For `CC(C)NC[C@H](O)COc1cccc2ccccc12`, in assay [3], the activity change, negative = inhibition is 8.19% (inactive). The max response in assay [3] (setting [11]) was found to be 19.6%; in assay [3] (setting [12]), 29.6%.

As for `CCCCCCCCCCCCCCCCCCOC[C@H](COP(=O)([O-])OCC[N+](C)(C)C)OC`, the activity change, negative = inhibition in [3] is 1.74% (inactive). The max response in assay [3] (setting [11]) turned out to be 55.6%; in [3] (setting [12]), 57.7%. Moreover, the Potency result in [4], in assay [5], in assay [6], in assay [7], in [8] and in assay [9] was “inactive” each time. Besides, the Potency entry in [10] is “inactive”.

Consider `C[N+](C)(C)CC=O`, for which the compound was called inactive in assay [1] and in [2]. Further, in [3], the activity change, negative = inhibition is -0.649% (inactive). The max response in assay [3] (setting [11]) amounted to 50.2%; in assay [3] (setting [12]), 40.1%. For the same compound, the Potency entry in assay [4], in assay [5], in assay [6], in assay [7], in [8] and in [9] was “inactive” in each case. For the same compound, in assay [10], the Potency result was “inactive”.

Take `CCCn1c(=O)c2c(ncn2C)n(CCC)c1=O`: the result in assay [1] and in assay [2] was inactive. In assay [3], the activity change, negative = inhibition was -2.98% (inactive). Besides, the max response was -22.4% in assay [3] (setting [11]) and -33.5% in [3] (setting [12]). Besides, the Potency entry in [4], in assay [5], in assay [6], in [7], in assay [8] and in assay [9] was “inactive” each time. For the same compound, the Potency result in [10] is “inactive”.

`CCN1C(=O)C=CC1=O`: the outcome in [1] and in [2] was inactive. The activity change, negative = inhibition in [3] was 0.136% (inactive). The figures for the max response in assay [3] (setting [11]) and in [3] (setting [12]) were -19.7% and -18.9%, respectively. Further, the Potency result in assay [4], in assay [5], in [6], in assay [7], in [8] and in assay [9] was “inactive” each time. Besides, the Potency entry in assay [10] is “inactive”.

`O=c1cc(-c2ccccc2)[nH]c2nc(Cl)ccc12`: the call in assay [1] and in assay [2] was inactive. Besides, the activity change, negative = inhibition in assay [3] is 0.241% (inactive). Besides, the max response stood at 61.8% in [3] (setting [11]) and 65% in assay [3] (setting [12]). Also, the Potency result in assay [4], in [5] and in assay [6] was “inactive” in each case. Moreover, the Potency in assay [7] is 10 µM (active); in assay [8], 14.1 µM (active).
